The campaign covered roughly 69,000 compounds. About 8,600 (12%) showed an effect of 50% or more. What follows is part of a selection rich in strong results, with near analogues and random picks from the rest.

The assay relates to Plasmodium berghei. Put plainly: Screen against P. berghei liver stage (PbLuc), transformed with Luciferase, at 10uM. The note with it: tested at 10 uM. Type of assay: functional, HepG2.
In the case of `COc1ccc(C2=CCN(C(=O)CN(C)CC(N)=O)CC2)cc1`, the INHIBITION is listed as 10.8%.

Take `Cc1ccoc1CNCc1nnc2n1CC(C(F)(F)F)CC2` (stereo unspecified): the INHIBITION worked out at 52.6%.

Consider `COCCN(C/C=C/c1ccccc1)Cc1nccs1`, for which the INHIBITION turned out to be -12.6%.

On to `O=C(C1CCCOC1)N1CCCc2ccccc21` (stereo unspecified), for which the INHIBITION was -21%.

In the case of `O=C(Cc1ccc(F)cc1)NCCNCc1cccc(O)c1`, the INHIBITION is reported as 5.9%.

For the compound `COCC1c2nnn(CC3CC3)c2CCN1C(=O)c1sccc1C` (stereo unspecified), the INHIBITION was found to be 72.3%.

Turning to `Cc1ccc2cccc(S(=O)(=O)N(C)CC3CCN(C)C3)c2n1` (stereo unspecified), the INHIBITION is recorded as 16%.

On to `CCc1noc(CCCC(=O)Nc2cc(C(F)(F)F)c[nH]c2=O)n1`, for which the INHIBITION was determined as 29.8%.

Turning to `CC(C)Cc1nc(CCn2cncn2)n(-c2ccc3c(c2)OCCO3)n1`, the INHIBITION is listed as 41.2%.

Take `COC(=O)CNC(=O)CCc1cc(Br)cs1`: the INHIBITION was 7.19%.

`Cc1cccc2c1C(=O)NC(c1cnc(C3CCC3)s1)N2` (stereo unspecified): the INHIBITION is -91.5%.

As for `Cc1cc(=O)n(C)cc1NC(=O)Cc1cccc(F)c1`, the INHIBITION is 25.1%.

In the case of `CC(=O)N1CC(c2n[nH]c3ncccc23)C1`, the INHIBITION is 27.6%.

As for `c1ccc(N2CCC(c3ccncc3)CC2)cc1`, the INHIBITION is on record as 65.2%.

Regarding `CC(NC(=O)NCc1cccs1)c1ccc2c(c1)CCC(=O)N2` (stereo unspecified), the INHIBITION was -27.8%.

On to `CCCNC(=O)CSCc1ccc(S(=O)(=O)N(C)C)o1`, for which the INHIBITION was 53.7%.

In the case of `Cc1ccc(N2CCCC3(COCCN(c4nccs4)C3)C2)nn1` (stereo unspecified), the INHIBITION is recorded as -8.19%.

On to `Cc1nc[nH]c1-c1nc2cc(S(=O)(=O)N3CCCC3)ccc2n1C`, for which the INHIBITION is reported as 4.71%.

As for `COc1ccc(OCCN(C)S(=O)(=O)c2cnn(C)c2)cc1`, the INHIBITION turned out to be 11.5%.

On to `Fc1cccc(CN2C[C@@H]3COC[C@]3(COCc3ccncc3)C2)c1`, for which the INHIBITION came to 49.7%.

Turning to `COCCN(Cc1ccc(F)cc1Cl)C(=O)c1ccc(=O)[nH]n1`, the INHIBITION is reported as 16.6%.

For the compound `N#Cc1ccc(N2CCC3(CC2)CC(OCc2cccnc2)CO3)cc1` (stereo unspecified), the INHIBITION came to 58.5%.

For `Cc1cccc(C(=O)N2C[C@@H]3OCCN(c4ncccn4)[C@@H]3C2)n1`, the INHIBITION was 16.6%.

As to `O=C(CO)N1CCCn2nnc(Cn3cccn3)c2C1`, the INHIBITION is on record as 12.1%.

On to `Cc1nc(-c2ccccc2C(=O)O)cc(C2CCN(C(C)C)C2)n1` (stereo unspecified), for which the INHIBITION worked out at 24.8%.

Regarding `CCCn1nccc1-c1cc(C2CCN(S(C)(=O)=O)CC2)ccn1`, the INHIBITION is listed as 55.6%.

Consider `c1cnc(N2CCO[C@H]3CN(Cc4csnn4)C[C@H]32)cn1`, for which the INHIBITION is recorded as 23.3%.

As to `CN(C(=O)CN1CCC(NC(=O)c2cccs2)CC1)c1ccccc1`, the INHIBITION was 16.9%.

Turning to `CC(C)(C)n1ncc2c1NC(=O)CSC2c1ccsc1` (stereo unspecified), the INHIBITION is -14.7%.

`Cc1cc(C(=O)N2CCCC(n3cncn3)C2)no1` (stereo unspecified): the INHIBITION came to 11.235%.

For the compound `CC(=O)N1CCCC(c2ncncc2-c2ccncc2)C1` (stereo unspecified), the INHIBITION was 26.8%.

Take `O=C(COC1CCCC1)N1C[C@@H]2COC[C@]2(COc2cccnc2)C1`: the INHIBITION was 40.3%.

With `Cc1nc(CN)cc(NCc2ccccc2-n2cncn2)n1`, the INHIBITION amounted to 33.7%.

Regarding `Cc1nnc([C@@]23CCO[C@@H]2CCN(Cc2scnc2C)C3)o1`, the INHIBITION is 10.4%.

With `c1cnc(N2CC3(CCN(Cc4cccnc4)C3)C2)nc1`, the INHIBITION amounted to 13.7%.

Regarding `COc1ccc(CN2CCN(C(=O)c3ccc(C)n3C)CC2)cc1`, the INHIBITION is reported as 46.2%.

Take `Cc1cc(NCCO)nc(N2CCC(Cc3ccccc3)CC2)c1C#N`: the INHIBITION turned out to be 29.1%.

As to `Cc1ccnc(NC(=O)C2CCN(CCCn3ccnc3C)CC2)c1`, the INHIBITION came out at 44.3%.

With `CCc1cnc(NCCCN2CCC(O)CC2)nc1`, the INHIBITION was -52.7%.

As to `O=C(NCCc1cccnc1)c1nc2c(s1)CCCN2C(=O)C1CC1`, the INHIBITION is given as 35.8%.

Turning to `CSCCC(=O)N1CCN(CC(C)O)CC1` (stereo unspecified), the INHIBITION was found to be 68.2%.

Turning to `O=C(c1ccco1)N1CCOCC2(CCN(C3CCOCC3)C2)C1` (stereo unspecified), the INHIBITION is recorded as 8.69%.

For the compound `O=C(CCn1nc(C(F)(F)F)c(Br)c1C1CC1)NN1CCOCC1`, the INHIBITION amounted to -25.5%.

For the compound `c1ccc(COC2CCN(c3cncc(-n4cccn4)n3)CC2)cc1`, the INHIBITION turned out to be 53.5%.

Take `CCC(=O)CNC(=O)CCn1nc2ccccn2c1=O`: the INHIBITION was 69.8%.

As to `COc1cc(F)ccc1C(C(=O)O)N(C)CCN1CCCC1` (stereo unspecified), the INHIBITION was found to be 40.9%.

For `O=C(COc1ccccc1NCc1ccoc1)N1CCOCC1`, the INHIBITION stood at -5.22%.

In the case of `Cn1ccc(CNC(=O)Nc2ccc(S(=O)(=O)C(F)F)cc2)c1`, the INHIBITION is reported as 30.4%.

With `CC1N(C)C(=O)COC12CCN(C(=O)CCc1ccccc1)CC2` (stereo unspecified), the INHIBITION is given as 6.83%.

For `CC(C)Cc1nc(CN2CCCC2Cn2cncn2)no1` (stereo unspecified), the INHIBITION was 9.85%.

With `CCc1noc(C(C)N2CCN(Cc3noc(C)n3)CC2)n1` (stereo unspecified), the INHIBITION was found to be 61.3%.

Consider `CCOc1ccc(NC(=O)N(CCC#N)Cc2ccccn2)cc1F`, for which the INHIBITION stood at -1.95%.

In the case of `CCOCc1cccc(S(=O)(=O)Nc2ccn(CC)n2)c1`, the INHIBITION is listed as 18.4%.

Regarding `Cc1ocnc1C(=O)N1CC[C@@H](O)[C@@H](O)[C@H](N2CCC(F)(F)CC2)C1`, the INHIBITION is given as 59%.

As for `CN(C)C(=O)N1CCC2(CC(=O)N(c3ccc4c(c3)OCO4)C2)C1` (stereo unspecified), the INHIBITION amounted to -4.02%.

For `CN(C)C(=O)c1cc(-c2ccncc2)[nH]n1`, the INHIBITION was -8.28%.
